PubChem BioAssay AID624134 (Broad Institute, 2012)
The campaign covered roughly 1,600 compounds. About 1,100 (69%) were called active. So high a share suggests a set chosen from earlier hits. Not all results are given here. Measured potencies and affinities stand elsewhere. Records with an inconclusive call do not appear. Unmarked numbers belong to inactive results.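 How the source made its calls: active means signal drop with fitted half-maximal concentration no higher than twice the top valid tested concentration; inconclusive means flat curve with 30 to 70% signal loss, or poor fit; inactive means the rest, including signal rises and flat curves within 30%.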

Assay: HepG2 cell cytotoxicity, dose response, cytotoxicity control for Shn3 inhibitor project, CellTiter-Glo, cherry-picked (AID 624134);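 further: 0% = median of neutral control wells and -100% = median of positive control wells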
Settings: HepG2 viability, CellTiter-Glo ATP luminescence, 48 h; series mostly up to 35 µM; activity change, negative = cytotoxicity: at the top concentration

In order of falling “activity change, negative = cytotoxicity” value:
1. Cc1nc2ncnn2c(C)c1Cc1cccc(F)c1  9.15%
2. Nc1c(Br)cc2c(c1Br)C(O)c1ccccc1-2 (configuration not stated)  6.05%
3. COc1ccc([C@H]2CC(=O)C=C(c3ccc4c(c3)OCO4)C2)cc1OC  5.26%
4. CSc1cccc(NC(=O)N2CCCC(CNS(=O)(=O)Cc3ccccc3)C2)c1 (configuration not stated)  2.73%
5. O=C(O)c1cccc(COc2ccc(CO)cc2Cl)c1  0.142%
6. CC(C)=CCC/C(C)=C/CNC(=O)C[C@H]1C[C@H](C(=O)N2CCOCC2)[C@@]2(C)c3[nH]c4cc(CCC(=O)N(C)C)ccc4c3CCN2C1=O  -0.565%
7. Cc1ccc(NC(=O)C2CCCN(S(=O)(=O)c3c(C)noc3C)C2)cc1 (configuration not stated)  -0.872%
8. COc1cc(OC)cc(C(=O)OCC(=O)Nc2ccc(F)cc2F)c1  -1.06%
9. CCN(CC)Cc1c(O)ccc2c1O/C(=C\C=C\c1ccccc1)C2=O  -1.45%
10. CCN(CC)S(=O)(=O)c1ccc(N2CCOCC2)c(NC(=O)c2nn(C(C)C)c(=O)c3ccccc23)c1  -1.72%
11. CN(C)c1ncnc2c1C(c1ccccc1)C(C)(C)O2 (configuration not stated)  -2.79%
12. COc1ccc(S(=O)(=O)N2CCOCC2)cc1NC(=O)COC(=O)CC1CC2CCC1C2 (configuration not stated)  -3.39%
13. CCN(CC)C(=S)Sc1c(-c2ccccc2)c2cc(Cl)ccc2[nH]c1=O  -4.13%
14. Cc1ccc(-c2ccc(/C=C3\C(=O)ON=C3c3ccccc3)o2)c([N+](=O)[O-])c1  -4.13%
15. COc1ccc(C(=O)NNC(=O)c2cccc(S(=O)(=O)N3CCOCC3)c2)cc1  -5.14%
16. O=C(COC(=O)c1n[nH]c2ccccc12)Nc1ccc(S(=O)(=O)N2CCCC2)cc1  -5.15%
17. CCC(=O)c1cn(CC(=O)Nc2cccc(C)c2C)c2ccccc12  -5.31%
18. CC(=O)OCC(=O)[C@@]1(O)CC[C@H]2[C@@H]3CCC4=CC(=O)CC[C@]4(C)[C@H]3C(=O)C[C@@]21C  -6.11%
19. COc1cc(C(=O)OCC(=O)NC2CCCCCC2)ccc1OCC(C)C  -6.66%
20. O=C(O)c1cccc(COc2ccccc2Cl)c1  -6.88%
21. COc1ccc(OC)c(NC(=O)c2cc(-c3cc(F)ccc3OCC3CCCO3)n[nH]2)c1 (configuration not stated)  -7.22%
22. CCn1cc(CNCc2cn(-c3ccccc3C)nc2-c2ccc(OC)c(F)c2)cn1  -7.23%
23. O=C(Cn1cc(C(=O)C2CC2)c2ccccc21)Nc1ccccc1Cl  -7.27%
24. CCOC(=O)C1CCN(c2cc3c(cc2NC(=O)c2ccccc2Br)n(C)c(=O)n3C)CC1  -8.07%
25. COc1ccc(NS(=O)(=O)c2ccc(NC(=O)C(CCSC)NC(N)=O)cc2)cc1 (configuration not stated)  -10%
26. O=C(Nc1ccc(S(=O)(=O)N2CCN(Cc3ccccc3)CC2)cc1)c1cnccn1  -11.4%
27. COc1ccccc1/C=C1\CCCC2=C1Nc1nnnn1C2c1ccccc1OC (configuration not stated)  -11.8%
28. Cc1csc(=O)n1CCC(=O)N(C)Cc1c(F)cccc1Cl  -12.2%
29. O=C(CCS(=O)(=O)c1ccccc1)Nc1nc2c(s1)CCCC2  -13%
30. CC[C@]12c3[nH]c4cc(CCC(=O)N(C)C)ccc4c3CCN1C(=O)[C@@H](CC(=O)NC/C=C(\C)CCC=C(C)C)C[C@@H]2C(=O)N1CCN(C(=O)c2ccco2)CC1  -14.9%
31. COc1ccc(-c2cc(C(F)(F)F)nc(S(=O)(=O)CCCC(=O)Nc3cccnc3Cl)n2)cc1OC  -38.1%
32. CCCCCCCCCCOC(=O)Cn1c(COc2ccc(OC)cc2)[n+](C)c2ccccc21  -45.4%
